# According to PubChem BioAssay (EPA / NIEHS):
# Where “and” joins values, the source holds several entries; their conditions need not be identical. Identical values can stand only once. Results filed as inconclusive are left out. Calls of active or inactive are those of the source. Rule for the calls: active = hit-call score of the fitted dose curve at least 0.9, where 1 is the maximum; inconclusive = response in the unintended direction; inactive = score below 0.9.
# Legend:
# [1] = biological target: human Esterase Plasma (ES), BCHE (gene 590) (UniProt P06276); experiment: NVS_ENZ_hES: NovaScreen (NVS) Enzymatic Assay for human Esterase Plasma (ES) (AID 2283157)
# human Esterase Plasma (ES), BCHE (gene 590), sequence (P06276 whole entry, looked up): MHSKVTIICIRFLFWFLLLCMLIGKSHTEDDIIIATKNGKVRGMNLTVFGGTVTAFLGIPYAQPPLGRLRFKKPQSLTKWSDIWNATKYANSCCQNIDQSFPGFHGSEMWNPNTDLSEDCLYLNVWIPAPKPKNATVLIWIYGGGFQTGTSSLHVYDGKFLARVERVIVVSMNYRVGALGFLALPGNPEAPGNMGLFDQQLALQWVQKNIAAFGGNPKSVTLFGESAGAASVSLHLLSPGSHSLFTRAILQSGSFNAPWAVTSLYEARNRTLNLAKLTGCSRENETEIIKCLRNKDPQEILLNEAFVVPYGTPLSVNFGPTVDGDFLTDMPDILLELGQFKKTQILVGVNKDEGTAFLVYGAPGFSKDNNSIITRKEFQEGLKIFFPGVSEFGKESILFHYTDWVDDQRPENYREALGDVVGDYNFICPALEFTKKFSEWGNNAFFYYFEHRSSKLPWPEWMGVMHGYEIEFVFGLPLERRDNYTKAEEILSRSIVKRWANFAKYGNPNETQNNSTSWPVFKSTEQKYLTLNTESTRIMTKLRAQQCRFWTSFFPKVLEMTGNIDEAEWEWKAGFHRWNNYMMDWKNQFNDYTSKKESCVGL
# Summary of the method: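 Primary single-concentration screen at 25 uM in duplicate, then concentration-response to a 50 uM top dose. Human plasma esterase activity detected colorimetrically after 0.25 h incubation, with DMSO as baseline.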
# [2] = biological target: human FYN Proto-Oncogene, Src family Tyrosine Kinase (Fyn), FYN (gene 2534) (UniProt P06241); experiment: NVS_ENZ_hFyn: NovaScreen (NVS) Enzymatic Assay for human FYN Proto-Oncogene, Src family Tyrosine Kinase (Fyn) (AID 2283161)
# human FYN Proto-Oncogene, Src family Tyrosine Kinase (Fyn), FYN (gene 2534), sequence (P06241 whole entry, looked up): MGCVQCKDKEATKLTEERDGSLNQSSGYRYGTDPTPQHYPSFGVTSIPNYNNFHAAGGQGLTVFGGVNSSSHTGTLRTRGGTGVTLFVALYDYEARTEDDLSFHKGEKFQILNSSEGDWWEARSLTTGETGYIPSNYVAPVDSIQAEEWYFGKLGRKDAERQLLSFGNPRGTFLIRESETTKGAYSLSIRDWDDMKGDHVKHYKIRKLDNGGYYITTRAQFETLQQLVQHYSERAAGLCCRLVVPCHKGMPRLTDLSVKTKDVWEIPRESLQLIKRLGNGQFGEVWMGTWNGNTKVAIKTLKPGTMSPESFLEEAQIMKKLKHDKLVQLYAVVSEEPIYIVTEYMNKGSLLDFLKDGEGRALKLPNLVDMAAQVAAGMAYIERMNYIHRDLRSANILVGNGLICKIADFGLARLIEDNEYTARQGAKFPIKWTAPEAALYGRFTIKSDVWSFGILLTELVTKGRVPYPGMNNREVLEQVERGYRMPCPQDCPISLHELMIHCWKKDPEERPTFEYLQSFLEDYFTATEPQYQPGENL
# Summary of the method: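 Cell-free kinase activity read by fluorescence after mobility-shift separation of substrate and product, 1 h post-dose. Initial single concentration 25 uM in duplicate, then concentration-response follow-up; DMSO baseline.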
# [3] = biological target: Glycogen synthase kinase-3 beta (Homo sapiens) (UniProt P49841); experiment: NVS_ENZ_hGSK3b: NovaScreen (NVS) Enzymatic Assay for human Glycogen Synthase Kinase-3 beta (GSK3b) (AID 2283165)
# Glycogen synthase kinase-3 beta (Homo sapiens), sequence (P49841 whole entry, looked up): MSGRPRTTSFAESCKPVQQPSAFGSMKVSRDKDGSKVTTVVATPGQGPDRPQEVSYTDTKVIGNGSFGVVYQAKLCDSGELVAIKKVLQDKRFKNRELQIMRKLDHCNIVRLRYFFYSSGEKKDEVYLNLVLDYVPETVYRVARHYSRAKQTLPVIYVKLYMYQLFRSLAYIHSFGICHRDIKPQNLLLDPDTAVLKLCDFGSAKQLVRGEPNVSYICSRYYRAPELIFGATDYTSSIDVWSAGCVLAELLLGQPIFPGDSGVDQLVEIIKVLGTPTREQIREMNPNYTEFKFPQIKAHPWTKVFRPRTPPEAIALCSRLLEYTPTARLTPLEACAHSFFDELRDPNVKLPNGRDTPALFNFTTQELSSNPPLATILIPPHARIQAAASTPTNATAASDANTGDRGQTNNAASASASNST
# Experimental: (§1) NVS_ENZ_hGSK3b is a biochemical, single-readout assay that uses extracted gene-proteins in a cell-free assay. Measurements were taken 1 hour after chemical dosing in a 384-well plate.NVS_ENZ_hGSK3b is one of one assay component(s) measured or calculated from the NVS_ENZ_hGSK3b assay. It is designed to make measurements of enzyme activity, a form of enzyme reporter, as detected with fluorescence intensity signals by Fluorescence and electrophoretic mobility shift technology.Data from the assay component NVS_ENZ_hGSK3b was analyzed into 1 assay endpoint. This assay endpoint, NVS_ENZ_hGSK3b, was analyzed in the positive analysis fitting direction relative to DMSO as the negative control and baseline of activity. Using a type of enzyme reporter, loss-of-signal activity can be used to understand changes in the enzymatic activity as they relate to the gene GSK3B. Furthermore, this assay endpoint can be referred to as a primary readout, because this assay has produced multiple assay endpoints where this one serves a enzymatic activity function. To generalize the intended target to other relatable targets, this assay endpoint is annotated to the kinase intended target family, where the subfamily is serine/threonine kinase.
# (§2) Binding assays used specific radioligands (tritiated, iodinated) with non-radioactive competitive displacement ligands in agonist or antagonist protocols (as indicated) and various reference compounds and inhibitors to titrate specific binding to receptors and transporters. Most enzyme assays (CYPs, kinases, phosphatases, proteases, HDACs) used recombinant protein and specific substrates (fluorescence mostly, some colorimetric and radioactive) and inhibitors, followed by a biochemical separation of substrate and product. All assays for the biochemical HTS were initially run in duplicate at a single concentration (10 uM for CYP450 assays and 25 uM for all others). […]
# [4] = biological target: human Ephrin type-A Receptor 2 (EphA2), EPHA2 (gene 1969) (UniProt P29317); experiment: NVS_ENZ_hEphA2: NovaScreen (NVS) Enzymatic Assay for human Ephrin type-A Receptor 2 (EphA2) (AID 2283155)
# human Ephrin type-A Receptor 2 (EphA2), EPHA2 (gene 1969), sequence (P29317 whole entry, looked up): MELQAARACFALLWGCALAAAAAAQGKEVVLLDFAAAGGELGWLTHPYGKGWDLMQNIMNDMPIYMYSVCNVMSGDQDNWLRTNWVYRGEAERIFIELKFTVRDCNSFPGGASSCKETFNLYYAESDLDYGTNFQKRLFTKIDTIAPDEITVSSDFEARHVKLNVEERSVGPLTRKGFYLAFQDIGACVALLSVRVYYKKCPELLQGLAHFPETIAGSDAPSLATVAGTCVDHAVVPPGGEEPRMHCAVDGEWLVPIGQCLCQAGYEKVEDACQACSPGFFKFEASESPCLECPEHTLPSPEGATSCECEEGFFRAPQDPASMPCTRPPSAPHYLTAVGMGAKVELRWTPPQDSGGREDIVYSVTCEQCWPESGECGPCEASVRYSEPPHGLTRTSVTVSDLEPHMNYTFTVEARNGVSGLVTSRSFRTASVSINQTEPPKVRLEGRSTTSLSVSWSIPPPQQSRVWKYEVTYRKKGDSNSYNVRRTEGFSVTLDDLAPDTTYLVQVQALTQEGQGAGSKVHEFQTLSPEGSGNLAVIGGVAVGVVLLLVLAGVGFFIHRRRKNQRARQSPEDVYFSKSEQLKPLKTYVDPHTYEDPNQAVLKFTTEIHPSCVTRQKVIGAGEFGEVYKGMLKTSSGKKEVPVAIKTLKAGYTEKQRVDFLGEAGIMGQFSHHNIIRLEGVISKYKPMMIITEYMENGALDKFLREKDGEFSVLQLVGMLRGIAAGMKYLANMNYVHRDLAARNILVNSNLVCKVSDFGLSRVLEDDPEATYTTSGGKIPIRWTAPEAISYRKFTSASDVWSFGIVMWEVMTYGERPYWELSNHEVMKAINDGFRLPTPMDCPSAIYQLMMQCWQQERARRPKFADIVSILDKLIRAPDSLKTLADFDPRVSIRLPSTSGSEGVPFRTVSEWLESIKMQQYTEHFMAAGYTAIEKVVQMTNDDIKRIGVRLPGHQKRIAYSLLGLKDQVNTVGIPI
# Experimental: as §1, with “NVS_ENZ_hEphA2” for “NVS_ENZ_hGSK3b”, “plate.NVS_ENZ_hEphA2” for “plate.NVS_ENZ_hGSK3b”, “NVS_ENZ_hEphA2,” for “NVS_ENZ_hGSK3b,”, “EPHA2.” for “GSK3B.”, “receptor tyrosine” for “serine/threonine”
# Binding assays used specific radioligands (tritiated, iodinated) with non-radioactive competitive displacement ligands in agonist or antagonist protocols (as indicated) and various reference compounds and inhibitors to titrate specific binding to receptors and transporters. Most enzyme assays (CYPs, kinases, phosphatases, proteases, HDACs) used recombinant protein and specific substrates (fluorescence mostly, some colorimetric and radioactive) and inhibitors, followed by a biochemical separation of substrate and product. All assays for the biochemical HTS were initially run in duplicate at a single concentration (10 uM for CYP450 assays and 25 uM for all others). Assay-chemical combinations meeting a pre-defined threshold (e.g., 30% inhibition and other criteria defined below) were then run in singleton concentration-response format with maximum concentration of 20 uM for CYPs and 50 uM for all others. Each assay was run with positive and negative controls, and concurrent controls on every plate. The follow-up (secondary) screen tested active chemical-pairs in concentration series, as well as a few additional assays not tested in the primary screen, some selected negative inactives, and several cases re-run in the concentration series for confirmatory purposes.
# [5] = biological target: human Ephrin type-A Receptor 1 (EphA1), EPHA1 (gene 2041) (UniProt P21709); experiment: NVS_ENZ_hEphA1: NovaScreen (NVS) Enzymatic Assay for human Ephrin type-A Receptor 1 (EphA1) (AID 2283158);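 note: activity is signal loss versus DMSO meaning EphA1 kinase inhibition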
# human Ephrin type-A Receptor 1 (EphA1), EPHA1 (gene 2041), sequence (P21709 whole entry, looked up): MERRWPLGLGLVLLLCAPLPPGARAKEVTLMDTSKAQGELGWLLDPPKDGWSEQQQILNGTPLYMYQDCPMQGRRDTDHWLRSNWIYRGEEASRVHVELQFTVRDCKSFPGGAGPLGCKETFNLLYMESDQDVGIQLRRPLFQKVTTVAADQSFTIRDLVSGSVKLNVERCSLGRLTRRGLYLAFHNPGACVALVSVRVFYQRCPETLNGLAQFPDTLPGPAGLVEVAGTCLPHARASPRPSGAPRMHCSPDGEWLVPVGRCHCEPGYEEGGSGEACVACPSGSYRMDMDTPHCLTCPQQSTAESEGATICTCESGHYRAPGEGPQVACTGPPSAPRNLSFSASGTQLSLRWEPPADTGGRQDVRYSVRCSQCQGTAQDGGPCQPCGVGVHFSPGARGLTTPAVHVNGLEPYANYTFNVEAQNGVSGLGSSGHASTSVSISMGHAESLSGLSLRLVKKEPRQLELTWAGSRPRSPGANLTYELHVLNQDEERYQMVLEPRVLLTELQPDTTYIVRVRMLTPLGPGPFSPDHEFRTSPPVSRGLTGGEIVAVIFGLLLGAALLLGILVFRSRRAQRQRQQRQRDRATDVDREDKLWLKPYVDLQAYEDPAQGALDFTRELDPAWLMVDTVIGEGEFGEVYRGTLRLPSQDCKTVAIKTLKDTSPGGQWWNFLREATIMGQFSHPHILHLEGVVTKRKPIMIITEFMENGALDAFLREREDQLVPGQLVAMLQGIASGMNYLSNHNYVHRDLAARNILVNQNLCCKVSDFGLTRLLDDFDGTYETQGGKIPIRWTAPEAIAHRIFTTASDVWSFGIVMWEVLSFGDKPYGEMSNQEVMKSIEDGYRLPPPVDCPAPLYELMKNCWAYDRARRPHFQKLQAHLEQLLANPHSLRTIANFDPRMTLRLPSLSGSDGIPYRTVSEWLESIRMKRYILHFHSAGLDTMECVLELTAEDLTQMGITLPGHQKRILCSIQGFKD
# Summary of the method: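 Biochemical kinase assay run cell-free; 1 h incubation; readout is fluorescence with mobility-shift separation of product. Concentration-response up to 50 uM for actives from a 25 uM screen.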
# [6] = biological target: human Fibroblast Growth Factor Receptor 1 (FGFR1), FGFR1 (gene 2260) (UniProt P11362); experiment: NVS_ENZ_hFGFR1: NovaScreen (NVS) Enzymatic Assay for human Fibroblast Growth Factor Receptor 1 (FGFR1) (AID 2283159);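 for AC50: hits lower the signal so potencies describe inhibitors of the kinase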
# Summary of the method: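 Cell-free recombinant kinase with fluorescent substrate, product separated by electrophoretic mobility shift; read 1 hour after dosing, loss of signal relative to DMSO. Initial screen in duplicate at 25 uM, actives followed in concentration series.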
# [7] = biological target: human IkappaB Kinase alpha (IKKa), CHUK (gene 1147) (UniProt O15111); experiment: NVS_ENZ_hIKKa: NovaScreen (NVS) Enzymatic Assay for human IkappaB Kinase alpha (IKKa) (AID 2283167)
# human IkappaB Kinase alpha (IKKa), CHUK (gene 1147), sequence (O15111 whole entry, looked up): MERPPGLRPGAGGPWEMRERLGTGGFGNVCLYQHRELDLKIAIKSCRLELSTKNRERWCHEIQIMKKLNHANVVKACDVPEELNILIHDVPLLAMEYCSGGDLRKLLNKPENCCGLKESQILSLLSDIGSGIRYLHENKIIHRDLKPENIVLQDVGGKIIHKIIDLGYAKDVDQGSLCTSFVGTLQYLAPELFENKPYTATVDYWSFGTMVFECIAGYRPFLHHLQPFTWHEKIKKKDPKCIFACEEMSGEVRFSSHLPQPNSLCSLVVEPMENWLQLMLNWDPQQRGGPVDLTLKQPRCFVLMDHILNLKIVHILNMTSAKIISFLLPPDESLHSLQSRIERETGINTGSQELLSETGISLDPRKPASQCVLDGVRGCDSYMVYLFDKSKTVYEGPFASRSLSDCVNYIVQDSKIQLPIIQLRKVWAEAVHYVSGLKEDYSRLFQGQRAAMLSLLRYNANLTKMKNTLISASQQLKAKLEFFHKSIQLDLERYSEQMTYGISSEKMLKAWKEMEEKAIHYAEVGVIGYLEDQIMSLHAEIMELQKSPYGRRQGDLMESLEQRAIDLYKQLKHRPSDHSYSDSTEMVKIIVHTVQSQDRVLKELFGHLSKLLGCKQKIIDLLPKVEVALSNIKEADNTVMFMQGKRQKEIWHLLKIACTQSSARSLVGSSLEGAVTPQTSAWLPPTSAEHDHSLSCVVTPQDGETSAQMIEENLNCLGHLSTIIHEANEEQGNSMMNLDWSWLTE
# Experimental: as §1, with “NVS_ENZ_hIKKa” for “NVS_ENZ_hGSK3b”, “plate.NVS_ENZ_hIKKa” for “plate.NVS_ENZ_hGSK3b”, “NVS_ENZ_hIKKa,” for “NVS_ENZ_hGSK3b,”, “CHUK.” for “GSK3B.”
# as §2
# [8] = biological target: Histone deacetylase 3 (Homo sapiens) (UniProt O15379); experiment: NVS_ENZ_hHDAC3: NovaScreen (NVS) Enzymatic Assay for human Histone Deacetylase 3 (HDAC3) (AID 2283163)
# Histone deacetylase 3 (Homo sapiens), sequence (O15379 whole entry, looked up): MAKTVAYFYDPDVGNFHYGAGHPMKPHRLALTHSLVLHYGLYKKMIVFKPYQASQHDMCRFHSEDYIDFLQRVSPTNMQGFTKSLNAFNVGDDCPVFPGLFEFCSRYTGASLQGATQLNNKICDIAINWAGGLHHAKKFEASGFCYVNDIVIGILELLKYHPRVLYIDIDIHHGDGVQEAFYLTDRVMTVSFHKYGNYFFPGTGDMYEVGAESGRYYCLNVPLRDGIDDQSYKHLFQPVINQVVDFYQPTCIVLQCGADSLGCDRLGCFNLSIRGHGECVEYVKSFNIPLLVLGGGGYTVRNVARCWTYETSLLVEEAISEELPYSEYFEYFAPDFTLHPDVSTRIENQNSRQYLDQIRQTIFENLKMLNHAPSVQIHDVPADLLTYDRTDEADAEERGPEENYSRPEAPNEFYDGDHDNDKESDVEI
# Summary of the method: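 Cell-free enzyme format: loss of fluorescent product after mobility-shift separation, 1 h incubation, recombinant human HDAC3. Single 25 uM duplicate screen first, then concentration series to a 50 uM top for hits; DMSO as baseline.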
# [9] = biological target: human Ephrin type-B Receptor 2 (EphB2), EPHB2 (gene 2048) (UniProt P29323); experiment: NVS_ENZ_hEphB2: NovaScreen (NVS) Enzymatic Assay for human Ephrin type-B Receptor 2 (EphB2) (AID 2283156)
# Experimental: as §1, with “NVS_ENZ_hEphB2” for “NVS_ENZ_hGSK3b”, “plate.NVS_ENZ_hEphB2” for “plate.NVS_ENZ_hGSK3b”, “NVS_ENZ_hEphB2,” for “NVS_ENZ_hGSK3b,”, “EPHB2.” for “GSK3B.”, “receptor tyrosine” for “serine/threonine”, “kinase. […]” for “kinase.”
# [10] = biological target: Protein deacetylase HDAC6 (Homo sapiens) (UniProt Q9UBN7); experiment: NVS_ENZ_hHDAC6: NovaScreen (NVS) Enzymatic Assay for human Histone Deacetylase 6 (HDAC6) (AID 2283164)
# Summary of the method: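 Concentration-response runs up to 50 uM followed a duplicate 25 uM single-point screen. Deacetylase activity of recombinant human HDAC6 read by fluorescence after 1 h, with mobility-shift separation of substrate and product; DMSO as baseline.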
smiles,measurement,setting,value
COP(=S)(OC)Oc1ccc([N+](=O)[O-])cc1,outcome,[1],inactive
COC(=O)c1ccccc1S(=O)(=O)NC(=O)N(C)c1nc(C)nc(OC)n1,outcome,[2],inactive
N#Cc1c(Cl)c(Cl)c(Cl)c(C#N)c1Cl,AC50,[3],25 µM (active)
CNC(=O)CSP(=S)(OC)OC,outcome,[4],inactive
same,outcome,[5],inactive
same,outcome,[6],inactive
CC1(C)C(C=C(Cl)Cl)C1C(=O)OC(C#N)c1ccc(F)c(Oc2ccccc2)c1 (stereo unspecified),outcome,[4],inactive
O=C(O)COc1ccc(Cl)cc1Cl,outcome,[7],inactive
CC[C@H](C)[C@H]1O[C@]2(C=C[C@@H]1C)C[C@@H]1C[C@@H](C/C=C(\C)[C@@H](O[C@H]3C[C@H](OC)[C@@H](O[C@H]4C[C@H](OC)[C@@H](O)[C@H](C)O4)[C@H](C)O3)[C@@H](C)/C=C/C=C3\CO[C@@H]4[C@H](O)C(C)=C[C@@H](C(=O)O1)[C@]34O)O2 (tested in a mixture with another compound),outcome,[6],inactive
O=C(NC(=O)c1c(F)cccc1F)Nc1ccc(OC(F)(F)C(F)OC(F)(F)F)c(Cl)c1 (stereo unspecified),outcome,[8],inactive
O=[N+]([O-])/N=C1\NCCN1Cc1ccc(Cl)nc1,outcome,[4],inactive
same,outcome,[5],inactive
CNC(=O)/C=C(\C)OP(=O)(OC)OC,AC50,[1],18.3 µM (active)
CNC(=O)Oc1cccc(N=CN(C)C)c1,outcome,[1],inactive
CC(C)(C)C(O)C(Oc1ccc(Cl)cc1)n1cncn1 (stereo unspecified),outcome,[6],inactive
Oc1cc(Cl)ccc1Oc1ccc(Cl)cc1Cl,outcome,[4],inactive
same,outcome,[6],inactive
O=C(O)C(F)(F)C(F)(F)C(F)(F)C(F)(F)C(F)(F)C(F)(F)C(F)(F)F,outcome,[2],inactive
same,outcome,[7],inactive
CC(C)N(C(=O)COc1nnc(C(F)(F)F)s1)c1ccc(F)cc1,AC50,[1],11.8 µM (active)
CCOCN(C(=O)CCl)c1c(C)cccc1CC,outcome,[9],inactive
O=S(=O)(O)C(F)(F)C(F)(F)C(F)(F)C(F)(F)C(F)(F)C(F)(F)C(F)(F)C(F)(F)F,AC50,[4],15.8 µM (active)
same,AC50,[6],39.7 µM (active) and 24.3 µM (active)
same,AC50,[2],47 µM (active)
same,AC50,[8],17.4 µM (active) and 10.3 µM (active)
same,AC50,[3],39.3 µM (active)
same,AC50,[7],27.2 µM (active) and 25.9 µM (active)
CC(C)OC(=O)Nc1cccc(Cl)c1,outcome,[1],inactive
Oc1ccc(Cl)cc1Cc1ccccc1,outcome,[4],inactive
same,outcome,[9],inactive
same,outcome,[1],inactive
same,outcome,[3],inactive
COP(=O)(OC)OC=C(Cl)Cl,AC50,[1],7.13 µM (active)
ClC1C(Cl)C(Cl)C(Cl)C(Cl)C1Cl (stereo unspecified),outcome,[5],inactive
same,outcome,[6],inactive
same,AC50,[10],0.00517 µM (active)
